# In PubChem BioAssay AID1508600 (Functional Genomics Laboratory (NCATS/FGL), 2020):
# Hit rate of the full screen: of about 53,000 sequences, about 3,700 (7%) were called active. Many of the other results were omitted from the sample, so actives are more common in it than they were. Unmarked numbers belong to inactive results.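 The calls were made as follows: active = gene knockdowns whose robust z-score for IL-1 alpha signal is at least 2 or at most -2, so actives lie on both sides; inactive = the rest.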
# Experiment: Components of the Cytosolic LPS Sensing Pathway: Gene Identification via Genome-wide siRNA Screen;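 also: robust z of the log signal after scaling to non-targeting control siRNA wells of the plate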
# Settings: RAW264.7 macrophages, IL-1a HTRF, actives lie on both sides, screened at 100 nM (by protocol), cells primed 5 h with Pam3CSK4 first
# How it was run: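 Read-out: IL-1a HTRF on supernatant, divided by plate negative-control median ×100, log-transformed and converted to robust z-score. Cells were RAW264.7 given 100 nM siRNA, Pam3CSK4-primed 5 hours, then LipidA-transfected 24 hour.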
row,Sequence,z-score
1,GGUUGCUCACUCAUUUAACTT against Pa2g4,2.18 (active)
2,GGAGGAUAUUGGAACUGCCTT against Lrrc26,0.312
3,CCAACGCGCACGGCCGCGCTT against Tmem158,-0.359
4,GGGCAAAUGAUAUAAGGAUTT against Ndufa12,-0.585
5,GGAGAGCGAAGAAAAAAUGTT against Birc2,-0.852
6,GGUGGAGUUUCUCAAAAGCTT against Kcnc3,0.0264
7,GCUCGAACAUCUCUUGGUCTT against Capn9,0.186
8,CCGAGUCCAGAACACUCUUTT against Aff2,-0.616
9,GCCAAUUUGAAGGUUUUCATT against Tlr8,1.58
10,GGGUGUUAGAAAUCAUUAUTT against Dgkd,1.19
11,GGACACAAGGUCGCCAUCUTT against Tcf7l1,-0.502
12,CCAAGUAUAGCUCACAUAATT against Slc17a4,-1.7
13,GGACAAUUGCCUUUUGACATT against Thbs3,0.146
14,GGAAACUUGAUUAUUUAGGTT against Vrk2,0.915
15,GGAGUUCAAUCCAACAAAATT against Atxn2l,-1.4
16,GGAUGAUUGCUGACGUGGATT against Bax,0.299
17,CCCUAGUUUAUCUCCGGAUTT against Lhx1,1.15
18,GGAGAACAGACACAGGGUGTT against Dlgap5,-0.284
19,GGUGGACAAGGAGAGGACUTT against H2-Q1,0.109
20,GGAGAAGGGCCUGAAGUAUTT against Lsm5,-1.77
21,GGUCCUUCAACGGAAGGGATT against Tagap,0.196
22,GGCAGAAUACUAUAUAUAGTT against Tmx2,0.879

row,Sequence,z-score
1,CGGAUAUGAGAUGAGAAUGTT against Morn4,-2.4 (active)
2,GGGAAUGACAGAAAUAUAATT against Golm1,0.923
3,GCUUCACAGAAGCUUUGUGTT against Ccl4,-0.156
4,GGAGAAACUAUGAUCUUUATT against Mmp13,0.117
5,CCAACCUAUAAGUUAAUGATT against Mrps22,-0.735
6,CCUGACAGACCGACAAGUGTT against Hoxc11,-2 (active)
7,CCAUUCCAUGUCGAUGUCUTT against Prm2,-2.08 (active)
8,GCAAAGACGAAAUGCCGAGTT against Ttc32,-0.23
9,GCCUCUCAACUUAAUAACATT against Zup1,-0.697
10,CGGAUUCAGUAUUAGCAAUTT against Ogt,-2.4 (active)
11,GCUUUUUACAGGAUAUACATT against Zfp644,-0.143
12,UGGUUGUGAUCAACAGAAUTT against Cyp2d12,-0.933
13,GCCCAAAAAGUGCUUGCUGTT against Tmem215,-1.76
14,GGAGAAAAGCUGUAUACACTT against Tmem177,1.22
15,CCCACCUUACAUAUAUUGATT against Srr,0.25
16,CGACGAGGAAUAACCUCUCTT against Myh6,2.05 (active)
17,GCGGUUAGCACAAUGUGAATT against Ppp2cb,-0.577
18,GGAAGACCUUGUGUUUGCATT against Mmp13,-0.692
19,GGAUGUCCAGAUGUAAAUATT against Vps16,-0.974
20,GCAACAAUCUAACCUCAGATT against Mela,-2.3 (active)
21,GGGAUUGUGUGAAUCAUACTT against Tmem230,-1.27
22,GGUUCGAGUUUCAUACUAUTT against Padi4,2.56 (active)

row,Sequence,z-score
1,CCCAUGGUCACUUAUAUAUTT against Jarid2,0.109
2,GCGACCUUAGACAUUUGCATT against Prkrip1,-0.652
3,GGGAAAAUCCACUUUUAAGTT against Hs2st1,-0.0469
4,GGCAAAUGGAAACAGCCAUTT against Serpina1d,-1.56
5,CCCAAAGCGUGACUGUCAATT against Sema4b,-0.623
6,GGAUGAGAAGAAAGAAGAUTT against Srrt,-1.36
7,GGAGUAUUAUGAAGUGUUGTT against Aip,0.108
8,GGGCAUCACUUGUAAUUAATT against Bcl10,-2.06 (active)
9,GGACGAGAAUCAAGAGCAGTT against Cdkn1c,-0.0249
10,GGUAGCAUUAUUUGUCCUATT against Pcdh15,0.675
11,GCCGUUUUAUUCACGUGAATT against Erp27,-1.36
12,GUAAGGUAUUCAGUGACCUTT against Olfml2a,-2.23 (active)
13,CCCAGGUGAGACCUUUACCTT against Fndc3b,-1.76
14,GGUUCAGCUGGUCCUAUCUTT against Olfr1099,-2.07 (active)
15,GGUAACACAGAAGAAAUCUTT against Higd1a,-0.0444
16,GGACUUCAUGGCUAGUUUCTT against B4galt4,-0.14
17,GGCCAUCAAGAGUUUCUUUTT against Nr0b1,0.876
18,GGACUUUGGUUUUUGUAAGTT against Vasn,-1.72
19,CCUCACCAGGUAAAUUUUUTT against Ro60,-1.25
20,GGGACCAGAUGAAGAAGGATT against Coq4,0.267
21,GGCAGAAAGCAGAAACAGUTT against Mok,-0.901
22,GUGGAAAAUUGAAGGGACGTT against Ndufb3,3.69 (active)

row,Sequence,z-score
1,GGUUUGUUUUACAAAAUGCTT against Zdhhc5,0.37
2,GGCCAUCACACACAGAAACTT against Pla2g2f,-0.505
3,CCUCUACAUCCAGGAAUGATT against Map4k1,-0.546
4,GCUCAUUCUUACCAAUCUCTT against Vsig2,-2.25 (active)
5,GGACCAGUUAAAGUCACCATT against Atp4b,-1.81
6,GCCUAAUGCCAACUCACAATT against Samd7,-1.49
7,CGGCUCACUAGCAGUGUCUTT against Ppm1b,-0.209
8,CCGAGUAAUUGGAAGUGGUTT against Ldha,2.08 (active)
9,GGGCAUUGGGAUCCUCAAUTT against Olfr139,-0.734
10,GGAGGAGGAGCUGAAGAAATT against Atp12a,-0.679
11,GGAAAGAAGGUGAACAACATT against Phax,1.96
12,GGUCAAGUCAAGAGUGAGATT against BC048562,0.2
13,GCAUAGCAGGAAGGCCUUGTT against Htr6,0.183
14,GGGUAACACCUCAAGUUCATT against Rhag,2.33 (active)
15,GGACUCAGAAGAAAUGGACTT against Osbpl6,0.109
16,GGUGACCAGCUCCAUUUCUTT against Ccn5,2.61 (active)
17,CGUGUAUCGUUGUCUGAAUTT against Donson,2.75 (active)
18,GCACCGAGUGGAAUAAUCATT against Lrp12,3.44 (active)
19,GGAGCACAUCUUUUCUGCCTT against Mixl1,-1.22
20,GGACAGAUGAAGCUGCAUUTT against S100a4,-0.422
21,GGAAGAAAGUGAAGAAGAGTT against Cdr1os,-0.387
22,GCCUAUUCUAUCGAUAACCTT against Cdh23,0.801

row,Sequence,z-score
1,GGAUGUUUGCUCUUGAGCGTT against Isoc1,-2.17 (active)
2,GGUGAUCGAGGAGAGUCUATT against Oaf,-0.737
3,GGAACAUAACUCUUGUAUATT against Dhx35,-1.52
4,GCCACUGUACCUUAUUGGUTT against Msrb1,0.331
5,CCAGCAUGCAUGAACGAGUTT against Carnmt1,0.508
6,GGAACCAAUCUUGGUCUCATT against Tln2,-0.66
7,CCAUAGAGUGGAUAGUCAUTT against Rsl1,0.385
8,GCUCAUUGCACUUGCCAAGTT against Tcea2,-0.0377
9,GCUCACAACAUGAGAGUCATT against Atp6v0e,-0.539
10,GGCUCAUUGGACAUAUAUGTT against Casp8ap2,-1.77
11,GGCAAGAGAAUUCAGAUCUTT against Slc5a1,2.91 (active)
12,GGUGGAAGACAAGAGGAUATT against Sytl5,-0.474
13,GGAUUGGCAACCUCCAUUUTT against Kdm5a,-0.312
14,GCCACUUCACAGCAAGCUATT against Cdk2ap1,3.27 (active)
15,GGCAGCGAUUGACAAAAUGTT against Eefsec,-0.756
16,GCCUCGUGAAUAAUUGAAATT against Ddt,0.967
17,GGUCAUGGCUACUUCAUCCTT against Dok7,0.583
18,GCUGGUACAAGGUGUUUGATT against Pqbp1,0.825
19,GGGUCAGAUGGUACCAAGATT against Adamts18,0.0174
